This passage reports nuclear beta-catenin stimulation results from PubChem BioAssay.

Activity calls are given as the source filed them. No stated cut-off is given here; in the data, active means nuclear beta-catenin stimulation mostly above about 4.2% (no sharp cut-off); inactive means mostly below about 10%.

A short description of this test: stimulators of nuclear beta-catenin in C2C12, primary screen, imaging, WNT3A-conditioned medium, mouse C2C12, NPC library (AID 1117326). Further: reference of the scale not given here. Conditions: at 10 µM, hits give high values.
Take `COc1cc(N)c(Cl)cc1C(=O)NC1CCN(CCCOc2ccc(F)cc2)CC1OC` (stereo not given): the nuclear beta-catenin stimulation is 13% (inactive).
The value for `O=C(OOC(=O)c1ccccc1)c1ccccc1` was 2.3% (inactive); that for `C[C@@]12C(=O)OC(=O)[C@]1(C)C1CCC2O1` was -1.7% (active); that for `CCOCC(O)COc1ccc(NC(=O)CC[S+](C)C)cc1` (stereo not given) was -0.1% (inactive).
As to `C[N+](C)(C)CCCCCCCCCC[N+](C)(C)C`, the nuclear beta-catenin stimulation is -0.1% (inactive).
The result for `CC[C@@H](CO)NCCN[C@@H](CC)CO` reads 0.5% (inactive).
For `Cc1ncc(CSSCc2cnc(C)c(O)c2CO)c(CO)c1O`, the nuclear beta-catenin stimulation was 0.2% (inactive).
The value for `O=C(O)CN(CC(=O)O)Cc1cc2c(-c3ccccc3C(=O)O)c3cc(CN(CC(=O)O)CC(=O)O)c(=O)cc-3oc2cc1O` was -1.1% (inactive); that for `CC1=C(C/C=C(\C)CCC[C@H](C)CCC[C@H](C)CCCC(C)C)C(=O)c2ccccc2C1=O` was 0.3% (inactive); that for `OCCc1ccccc1` was 4.3% (inactive).
The value for `O=C1c2ccccc2C(=O)C1c1ccc(Br)cc1` was 2.7% (inactive); that for `CCOC(=O)c1ccc(O)cc1` was -0.6% (inactive); that for `O=C(CCCl)NCc1ccccc1` was 0.5% (inactive).
Turning to `CC1(C)[C@@H]2CC[C@@]1(C)C(=O)C2`, the nuclear beta-catenin stimulation is 0.2% (inactive).
The value for `Cc1cc(C(C#N)c2ccc(Cl)cc2)c(Cl)cc1NC(=O)c1cc(I)cc(I)c1O` (stereo not given) was 2.4% (inactive).
As for `CC(C)CCCC(C)N` (stereo not given), the nuclear beta-catenin stimulation was 3.1% (inactive).
The value for `NCCNCCNCCN` was 0.6% (inactive).
Regarding `Nc1ncn([C@H]2C[C@H](O)[C@@H](CO)O2)c(=O)n1`, the nuclear beta-catenin stimulation is 7.2% (inactive).
Turning to `CC(O)Cn1cnc2c1c(=O)n(C)c(=O)n2C` (stereo not given), the nuclear beta-catenin stimulation is 3.9% (inactive).
The result for `CC(=O)NCc1c(I)c(NC(C)=O)c(I)c(C(=O)O)c1I` reads -1.4% (inactive); that for `O=S(=O)(O)CCCS(=O)(=O)O`, -2.1% (inactive).
The result for `CNCc1ccccc1` reads -1.9% (inactive).
Consider `CCN(CC)CCOc1ccc2c(c1)C(=O)c1cc(OCCN(CC)CC)ccc1-2`, for which the nuclear beta-catenin stimulation is 8.6% (inactive).
The value for `CN(C)CCCOc1nn(Cc2ccccc2)c2ccccc12` was 2.1% (inactive); that for `CCCCCCCCCCOc1cc2c(=O)c(C(=O)OCC)c[nH]c2cc1OCC` was -2.3% (inactive).
For `NC(=O)c1cc[n+](CC2=C(C(=O)[O-])N3C(=O)[C@@H](NC(=O)Cc4cccs4)[C@H]3SC2)cc1`, the nuclear beta-catenin stimulation was -2.2% (inactive).
The value for `Cc1c(F)c(N2CCNC(C)C2)cc2c1c(=O)c(C(=O)O)cn2C1CC1` (stereo not given) was 0.7% (inactive); that for `Cc1cc2nc3ccc(=[N+](C)C)cc-3sc2cc1N` was 21.6% (inactive); that for `NC(=O)C1(N2CCCCC2)CCN(CCCC(=O)c2ccc(F)cc2)CC1` was -0.9% (inactive).
The value for `CC(=O)NC(Cc1ccccc1)C(=O)O` (stereo not given) was 1% (inactive); that for `O=C(Nc1ccc(C(=O)O)c(O)c1)c1ccccc1` was 0.3% (inactive).
The result for `CC(C)=CCC/C(C)=C/CO` reads -0.1% (inactive).
Take `CC1=C(/C=C/C(C)=C/C=C/C(C)=C/C(=O)Nc2ccc(O)cc2)C(C)(C)CCC1`: the nuclear beta-catenin stimulation is 21.3% (inactive).
For the compound `O=C1OC2(c3ccc(O)cc3Oc3cc(O)ccc32)c2ccccc21`, the nuclear beta-catenin stimulation is -0.4% (inactive).
The value for `COc1cc(C(=O)NCCCCCC(=O)O)cc(OC)c1OC` was -0.1% (inactive); that for `OC1C(O)C(O)C(O)C(O)C1O` (stereo not given) was 2.8% (inactive).
The value for `Nc1nc(Cl)nc2c1ncn2[C@@H]1O[C@H](CO)[C@@H](O)[C@@H]1F` was 30.8% (inactive).
Turning to `CC(O)(P(=O)(O)O)P(=O)(O)O`, the nuclear beta-catenin stimulation was 3.1% (inactive).
The result for `CC(=O)OCC(=O)[C@@]1(O)CCC2C3CCC4=CC(=O)CC[C@]4(C)C3[C@@H](O)C[C@@]21C` (stereo not given in full) reads -1.1% (inactive); that for `NC(=O)CCCCC1CCSS1` (stereo not given), -0.8% (inactive).
